This passage reports outcome and AC50 results from PubChem BioAssay (EPA / NIEHS).

What is called AC50 is the concentration giving half of the maximal activity seen.

Activity calls are given as the source filed them. The calls were made as follows: active = hit-call score of the fitted dose curve at least 0.9, where 1 is the maximum; inactive = score below 0.9.

Read-out in assay [1]: Human Leukocyte Antigen - DR isotype (HLADR), HLA-DRA (gene 3122)
As to the kind of experiment: BSK_3C_HLADR: BioMAP Diversity Plus: 3C Assay for Human Leukocyte Antigen - DR isotype (HLADR) Biomarker Activity (AID 2283019). The note with it: primary human endothelial cells (HUVEC); actives raise or lower the signal. In a few lines: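 Primary human umbilical vein endothelial cells (3C system) were dosed with compound and cell-surface HLA-DR was quantified by ELISA at 24 h. Activity was fitted bidirectionally against DMSO as negative control and baseline.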

Read-out in assay [2]: Interleukin-8 (IL8), CXCL8 (gene 3576)
Nature of the assay: BSK_3C_IL8: BioMAP Diversity Plus: 3C Assay for Interleukin-8 (IL8) Biomarker Activity (AID 2283020). The note with it: primary human endothelial cells (HUVEC); actives raise or lower the signal. The procedure, abridged:
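Primary human umbilical vein endothelial cells were dosed for 24 h. IL-8 was quantified by ELISA and fitted bidirectionally against DMSO. Cytotoxicity was assessed in parallel cultures by SRB staining at 560 nm.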

Read-out in assay [3]: Monokine induced gamma interferon (MIG), CXCL9 (gene 4283)
As to the kind of experiment: BSK_3C_MIG: BioMAP Diversity Plus: 3C Assay for Monokine induced gamma interferon (MIG) Biomarker Activity (AID 2283021). As to conditions: primary human endothelial cells (HUVEC); actives raise or lower the signal. In a few lines: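 HUVEC primary endothelial cultures dosed with chemical; MIG quantified by ELISA at 24 h. Data fitted bidirectionally against DMSO control, with parallel SRB total-protein staining for cytotoxicity.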

Assay [4] is described as follows: BSK_3C_SRB: Viability Assessment in the BioMAP Diversity Plus: 3C Assay (AID 2283023).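 Also: fitted both ways against DMSO so a hit may be signal rise or drop.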 The note with it: primary human endothelial cells (HUVEC). The procedure, abridged: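 Primary human umbilical vein endothelial cells in the 3C system were read 24 h after compound dosing. Total protein was stained with 0.1% sulforhodamine B after 10% TCA fixation and read at 560 nm, with bidirectional fitting against DMSO as baseline.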

Read-out in assay [5]: Matrix Metallopeptidase 1 (MMP1), MMP1 (gene 4312)
Nature of the assay: BSK_BE3C_MMP1: BioMAP Diversity Plus: BE3C Assay for Matrix Metallopeptidase 1 (MMP1) Biomarker Activity (AID 2283024). The note with it: primary human bronchial epithelial cells; actives raise or lower the signal. The procedure, abridged:
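Human primary bronchial epithelial cells (BE3C system) dosed for 24 h; MMP-1 quantified by ELISA. Bidirectional fit against DMSO; cytotoxicity tracked in parallel cultures by SRB total-protein staining.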

Assay [6] is described as follows: BSK_3C_Vis: BioMAP Diversity Plus: 3C Assay for Morphology Visualization (AID 2283025).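 Also: fitted both ways so gain or loss versus DMSO counts.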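 As to AC50: light microscopy image of cell morphology used as background control.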 The note with it: primary human endothelial cells (HUVEC). In a few lines: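 Human umbilical vein endothelial cell morphology was inspected by light microscopy 24 h after chemical dosing; scored bidirectionally relative to DMSO.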
Read-out in assay [7]: Pselectin, SELP (gene 6403)
Nature of the assay: BSK_4H_Pselectin: BioMAP Diversity Plus: 4H Assay for Pselectin Biomarker Activity (AID 2283026). As to conditions: primary human endothelial cells (HUVEC); actives raise or lower the signal. The procedure, abridged:
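Primary human umbilical vein endothelial cells were treated 24 h, and cell-surface P-selectin was then quantified by ELISA. Bidirectional fit versus DMSO; cytotoxicity checked in parallel cultures by SRB total-protein staining.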

Assay [8] can be described thus: BSK_4H_SRB: Viability Assessment in the BioMAP Diversity Plus: 4H Assay (AID 2283027).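 Also: cells exposed to compound for 24 h before staining.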 As to conditions: primary human endothelial cells (HUVEC). In a few lines:
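Human umbilical vein endothelial cells were dosed with chemical and, after 24 h, fixed with 10% TCA, stained with 0.1% sulforhodamine B, and read at 560 nm to give total protein as a cytotoxicity measure. Bidirectional fitting relative to DMSO control.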

Assay [9] in a line: BSK_BE3C_SRB: Viability Assessment in the BioMAP Diversity Plus: BE3C Assay (AID 2283028). As to conditions: primary human bronchial epithelial cells. The procedure, abridged:
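Human primary bronchial epithelial cells were exposed to test chemicals for 24 h. Total protein in parallel cultures was then measured by staining with 0.1% sulforhodamine B after 10% TCA fixation, with absorbance read at 560 nm. Activity was fitted bidirectionally against DMSO.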

Read-out in assay [10]: Thrombomodulin, THBD (gene 7056)
Nature of the assay: BSK_3C_Thrombomodulin: BioMAP Diversity Plus: 3C Assay for Thrombomodulin Biomarker Activity (AID 2283029). As to conditions: primary human endothelial cells (HUVEC); actives raise or lower the signal. The procedure, abridged: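 Human umbilical vein endothelial cells were exposed to chemicals for 24 h; cell-surface thrombomodulin quantified by ELISA, with bidirectional fitting against DMSO baseline.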

Read-out in assay [11]: Urokinase-type plasminogen activator receptor (uPAR), PLAUR (gene 5329)
As to the kind of experiment: BSK_4H_uPAR: BioMAP Diversity Plus: 4H Assay for Urokinase-type plasminogen activator receptor (uPAR) Biomarker Activity (AID 2283030). The note with it: primary human endothelial cells (HUVEC); actives raise or lower the signal. In a few lines:
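Primary human umbilical vein endothelial cells were exposed to chemical for 24 h before cell-surface uPAR was quantified by ELISA. Activity was fitted bidirectionally against the DMSO negative control baseline.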

Read-out in assay [12]: Human Leukocyte Antigen - DR isotype (HLADR), HLA-DRA (gene 3122)
As to the kind of experiment: BSK_BE3C_HLADR: BioMAP Diversity Plus: BE3C Assay for Human Leukocyte Antigen - DR isotype (HLADR) Biomarker Activity (AID 2283032). As to conditions: primary human bronchial epithelial cells; actives raise or lower the signal. In a few lines: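 Human primary bronchial epithelial cells (BE3C system) exposed to compound for 24 hours; cell-surface HLA-DR measured by ELISA, fitted bidirectionally relative to DMSO. Total protein by SRB in parallel cultures tracked cytotoxicity.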

Read-out in assay [13]: Interferon-gamma inducible Protein 10 (IP10), CXCL10 (gene 3627)
Nature of the assay: BSK_BE3C_IP10: BioMAP Diversity Plus: BE3C Assay for Interferon-gamma inducible Protein 10 (IP10) Biomarker Activity (AID 2283034). The note with it: primary human bronchial epithelial cells; actives raise or lower the signal. The procedure, abridged: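 Primary human bronchial epithelial cells, with IP-10 measured by ELISA 24 hours after chemical dosing. Bidirectional fit against DMSO; cytotoxicity checked by SRB total protein staining in parallel cultures.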

Read-out in assay [14]: Monokine induced gamma interferon (MIG), CXCL9 (gene 4283)
As to the kind of experiment: BSK_BE3C_MIG: BioMAP Diversity Plus: BE3C Assay for Monokine induced gamma interferon (MIG) Biomarker Activity (AID 2283035). As to conditions: primary human bronchial epithelial cells; actives raise or lower the signal. The procedure, abridged: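 ELISA read-out of MIG in human lung bronchial epithelial primary cultures, 24 h post-dosing. Bidirectional curve fit vs DMSO baseline.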

Read-out in assay [15]: Transforming growth factor beta 1 (TGFb1), TGFB1 (gene 7040)
As to the kind of experiment: BSK_BE3C_TGFb1: BioMAP Diversity Plus: BE3C Assay for Transforming growth factor beta 1 (TGFb1) Biomarker Activity (AID 2283036). The note with it: primary human bronchial epithelial cells; actives raise or lower the signal. The procedure, abridged:
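Primary human bronchial epithelial cells dosed with chemical; TGF-b1 measured by ELISA 24 h after dosing. Bidirectional curve fitting against DMSO negative control; SRB total-protein staining in parallel cultures gauged cytotoxicity.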

Read-out in assay [16]: Plasminogen activator inhibitor-1 (PAI1), SERPINE1 (gene 5054)
As to the kind of experiment: BSK_BE3C_PAI1: BioMAP Diversity Plus: BE3C Assay for Plasminogen activator inhibitor-1 (PAI1) Biomarker Activity (AID 2283037). The note with it: primary human bronchial epithelial cells; actives raise or lower the signal. The procedure, abridged:
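Primary human bronchial epithelial cells (BE3C system) exposed 24 h; PAI-1 quantified by ELISA. Parallel sulforhodamine B staining of total protein flags cytotoxicity. Bidirectional fit versus DMSO.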

Read-out in assay [17]: urokinase plasminogen activator (uPA), PLAU (gene 5328)
As to the kind of experiment: BSK_BE3C_uPA: BioMAP Diversity Plus: BE3C Assay for urokinase plasminogen activator (uPA) Biomarker Activity (AID 2283038).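 Also: uPA protein level quantified by ELISA in cell cultures; uPA read one day after compound addition.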 As to conditions: primary human bronchial epithelial cells; actives raise or lower the signal. The procedure, abridged:
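Human primary bronchial epithelial cells were exposed to chemical for 24 h, then uPA levels were measured by ELISA. Responses were fitted bidirectionally against DMSO as negative control and baseline. Parallel SRB staining of total protein gauged overt cytotoxicity.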

Read-out in assay [18]: Urokinase-type plasminogen activator receptor (uPAR), PLAUR (gene 5329)
Nature of the assay: BSK_BE3C_uPAR: BioMAP Diversity Plus: BE3C Assay for Urokinase-type plasminogen activator receptor (uPAR) Biomarker Activity (AID 2283039).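 As to outcome: cells exposed to compound for one day before measurement.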 As to conditions: primary human bronchial epithelial cells; actives raise or lower the signal. The procedure, abridged:
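Primary human bronchial epithelial cells dosed for 24 h; uPAR quantified by ELISA with bidirectional fitting against DMSO. Overt cytotoxicity assessed in parallel cultures by SRB total-protein staining (0.1% SRB, 560 nm).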

Read-out in assay [19]: Vascular endothelial growth factor receptor 2 (Homo sapiens) (UniProt P35968)
As to the kind of experiment: BSK_4H_VEGFRII: BioMAP Diversity Plus: 4H Assay for Vascular endothelial growth factor receptor 2 (VEGFR2) Biomarker Activity (AID 2283031). The note with it: primary human endothelial cells (HUVEC); actives raise or lower the signal. In a few lines:
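Primary human umbilical vein endothelial cells in the BioMAP 4H system were dosed with test chemical, and 24 h later VEGFRII was measured by ELISA. Activity was fitted bidirectionally against DMSO as negative control and baseline.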

Read-out in assay [20]: Vascular cell adhesion molecule 1 (VCAM1), VCAM1 (gene 7412)
As to the kind of experiment: BSK_4H_VCAM1: BioMAP Diversity Plus: 4H Assay for Vascular cell adhesion molecule 1 (VCAM1) Biomarker Activity (AID 2283033). The note with it: primary human endothelial cells (HUVEC); actives raise or lower the signal. In a few lines: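 Primary human umbilical vein endothelial cells, 4H stimulation system, treated for 24 h; cell-surface VCAM-1 quantified by ELISA. Bidirectional fitting against DMSO; cytotoxicity tracked by SRB total-protein staining in parallel cultures.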

In the case of `COc1ccc(-c2ccccc2)cc1NNC(=O)OC(C)C`, the outcome in assay [1], in [2], in assay [3], in assay [4], in assay [5] and in [6] was inactive. The outcome in assay [7], in [8], in assay [9], in assay [10], in [11] and in assay [12] was inactive. The result in [13], in assay [14], in assay [15], in assay [16], in assay [17] and in assay [18] was inactive.

For the molecule `CC(C)N1C(=O)c2ccccc2NS1(=O)=O`, the result in assay [1], in assay [2], in assay [3], in [4], in assay [5] and in [6] was inactive. The result in assay [7], in assay [8], in [9], in assay [10], in [11] and in assay [19] was inactive. The result in [12], in assay [20], in assay [13], in assay [14], in [16] and in assay [17] was inactive. Further, the result in assay [18] was inactive.

`CCOP(=S)(OCC)Oc1nc(Cl)n(C(C)C)n1`: the outcome in assay [1], in assay [2], in assay [3], in assay [4], in assay [5] and in assay [6] was inactive. The result in assay [7], in assay [8], in assay [9], in [11], in assay [12] and in assay [20] was inactive. The result in assay [13], in [14], in [15], in [16], in assay [17] and in [18] was inactive. Further, in assay [10], the AC50 was 3.97 µM (active).

With `N#CN=C1SCCN1Cc1ccc(Cl)nc1`, the result in [1], in [2], in assay [3], in assay [4], in assay [5] and in assay [6] was inactive. The result in assay [7], in [8], in [9], in assay [10], in [11] and in assay [12] was inactive. Moreover, the outcome in [20], in assay [13], in [14], in assay [15], in [16] and in assay [17] was inactive. Moreover, the result in assay [18] was inactive.

Take `Clc1nc(Cl)nc(Nc2ccccc2Cl)n1`: the outcome in [1], in assay [2], in assay [3], in [4], in [5] and in assay [6] was inactive. Moreover, the result in [7], in assay [8], in assay [9], in assay [10], in [11] and in assay [12] was inactive. Also, the result in [13], in assay [14], in [15], in assay [16] and in assay [17] was inactive. The AC50 in [18] was 0.293 µM (active).

In the case of `CNC(=O)Oc1cccc2ccccc12`, the result in [1], in assay [2], in [3], in [5], in assay [8] and in assay [9] was inactive. The result in assay [10], in [11], in assay [19], in [12], in assay [13] and in assay [14] was inactive. Besides, the outcome in [15], in [16], in assay [17] and in [18] was inactive. Also, the AC50 in [4] was 12.4 µM (active); in assay [6] it was 13.7 µM (active); in [7], 16.7 µM (active); in [20], 20 µM (active).
